A selection: hits, their analogues and other compounds. The true share with any hit is near 3.8%.
TrxR1 substrate: substrates of rat thioredoxin reductase 1; Potency, µM (highest dose often 114 µM), without a hit: top-dose activity change, negative = substrate turnover; purified TrxR1 substrate turnover, NADPH consumption readout; hit rate 0.01% among 390,000; note: potency is the fitted concentration of half-maximal effect; nearly all actives have a fitted effect of over 50% in size
Target sequence (O89049 whole entry, looked up): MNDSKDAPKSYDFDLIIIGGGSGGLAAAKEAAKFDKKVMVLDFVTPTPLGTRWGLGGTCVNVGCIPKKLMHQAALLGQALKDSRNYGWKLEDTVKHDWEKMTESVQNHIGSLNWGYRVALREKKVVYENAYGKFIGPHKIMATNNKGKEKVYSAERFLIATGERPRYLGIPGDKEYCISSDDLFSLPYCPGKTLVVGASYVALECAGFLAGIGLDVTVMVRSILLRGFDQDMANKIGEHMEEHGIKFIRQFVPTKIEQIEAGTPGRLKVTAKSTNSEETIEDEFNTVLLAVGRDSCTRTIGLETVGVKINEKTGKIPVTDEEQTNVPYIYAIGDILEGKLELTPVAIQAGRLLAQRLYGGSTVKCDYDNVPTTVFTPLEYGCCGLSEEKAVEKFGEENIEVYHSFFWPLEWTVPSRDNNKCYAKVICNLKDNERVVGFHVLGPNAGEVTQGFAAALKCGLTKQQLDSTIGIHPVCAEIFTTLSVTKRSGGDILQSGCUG
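Rat TrxR1, dispensed at 90 nM, was prereduced with 400 uM NADPH (final) for 5 min at ~22 deg C, then incubated with compound 15 min before 400 uM selenite. A first-read NADPH fluorescence drop versus no-compound background flagged substrates.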
GCN5L2 inh: inhibitors of human GCN5L2 histone acetyltransferase. Q92830. GCN5L2 HAT assay, ThioGlo1 CoA-SH fluorescence. Potency, µM (highest dose often 58.9 µM), without a hit: at the highest dose activity change, negative = inhibition, usual class: inhibitors. hit rate 0.21% among 390,000. AID 504327; note: potency is the fitted concentration of half-maximal effect
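Titration-based screen in which CoA formation is detected via maleimide probe ThioGlo1 (50uM) turning fluorescent on thiol reaction; substrates H3(1-25) 75uM and acetyl-CoA 70uM, GCN5L2 20nM, 20 min incubation at room temperature.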
VDR inh: inhibitors of human vitamin D receptor; Potency, µM, for inactives: max response, negative = inhibition, most hits filed as inhibitors; hit rate 0.93% among 400,000; VDR-SRC2-3 peptide fluorescence polarization, 2 h; note: potency is the fitted concentration of half-maximal effect
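Fluorescence polarization assay measuring small-molecule disruption of VDR binding to the coregulator peptide SRC2-3. Compounds were pin-transferred (23 nl) into the reagent mix and incubated 2 h at room temperature before reading.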
Sfp PPTase inh: Sfp phosphopantetheinyl transferase inhibition; hit rate 3.5% among 310,000; Biochemical Sfp PPTase activity, qHTS; Potency, µM, without a hit: largest response in the series, negative = inhibition, actives largely listed as inhibitors; Q9F4F7;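 note: the enzyme is Sfp with the accession as filed and its product quenches rhodamine fluorescence; potency is the fitted concentration of half-maximal effect; 0% = enzyme reaction without inhibitor and -100% = no enzyme wells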
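Fluorescence-quenching assay with 15 nM Sfp, 5 uM rhodamine-CoA and 12.5 uM BHQ-2-labelled ybbR peptide in pH 7.6 Hepes/MgCl2 buffer. Enzyme was pre-incubated with compound for 15 min at room temperature. Rate was taken from the 30-min fluorescence change (525/598 nm).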
GLS inhibitor: blocks human kidney-isoform glutaminase activity; Potency, µM (highest dose often 45.5 µM), for the others: at the top dose activity change, negative = inhibition, actives largely listed as inhibitors; O94925; hit rate 0.21% among 410,000; GLS enzymatic activity, qHTS titration; note: potency is the fitted concentration of half-maximal effect
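Enzyme dispensed in phosphate buffer (45 mM, pH 8.2, 0.02% Tween-20), compounds pinned in, then 1 mM L-glutamine solution and the glutamate oxidase–HRP–Amplex Red mix added; fluorescence read immediately and again after 30 min at room temperature.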
TrxR1 inh: rat TrxR1 inhibition; recombinant rTrxR1, NADPH fluorescence consumption, selenite substrate; Potency, µM (series often up to 114 µM), for the others: top-dose activity change, negative = inhibition, actives largely listed as inhibitors; hit rate 1% among 390,000; AID 588453; note: potency is the fitted concentration of half-maximal effect; nearly all actives have a fitted effect of over 65% in size
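Rat TrxR1 (90 nM in the dispensed reagent) was pre-reduced with 400 uM NADPH for 5 min at room temperature, then incubated with compound for 15 min. After 400 uM selenite was added, NADPH fluorescence (Ex 340/Em 450 nm) was followed for 8 min.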
Sfp inh conf: Sfp phosphopantetheinyl transferase inhibition, confirmation | Sfp PPTase enzymatic assay, qHTS titration | AID 2701 | shares compounds with Sfp PPTase inh | hit rate 79% among 380 | Potency, µM (series often up to 114 µM), for the others: at the highest dose activity change, negative = inhibition, most hits filed as inhibitors;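 note: potency is the fitted concentration of half-maximal effect; plate controls were uninhibited Sfp reaction for no effect and no enzyme control for full effect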
Target sequence (Q9F4F7 whole entry, looked up): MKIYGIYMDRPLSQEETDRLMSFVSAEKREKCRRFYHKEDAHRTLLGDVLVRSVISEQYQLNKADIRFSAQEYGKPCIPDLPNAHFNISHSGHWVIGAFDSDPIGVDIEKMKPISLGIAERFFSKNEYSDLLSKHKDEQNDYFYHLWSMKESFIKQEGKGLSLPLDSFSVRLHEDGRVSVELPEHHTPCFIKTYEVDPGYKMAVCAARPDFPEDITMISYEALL
Sfp PPTase gel: Inhibits B. subtilis Sfp phosphopantetheinylation; shares compounds with Sfp PPTase inh; purified Sfp, gel-based phosphopantetheinylation read-out; Potency, µM, actives largely listed as inhibitors; hit rate 20% among 210; AID 2707;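 active = potency below 100 µM; inconclusive = dose-dependent response but potency above 100 µM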;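 note: band intensities scaled against SCH202676 control wells before curve fitting; potency is an IC50 for inhibitors of Sfp transfer activity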
Starred values were filed as active, the others as inactive; i = inactive; ? = inconclusive; / = not tested or not shown; ! = not active in a repeat; [ ] = dose if it differs, or a comment. Unless noted, calls come from the whole dose curve; as a rule, active = well fitted curve in the direction sought with a large enough effect; inconclusive = small, poorly fitted or top-dose-only effect, or another doubt; inactive = no such curve, though single readings can be large; an effect the other way counts as inactive or inconclusive. Unless noted, % is set by controls: 0 for no effect and ±100 for the full control effect.

SMILES | TrxR1 substrate | GCN5L2 inh | VDR inh | Sfp PPTase inh | GLS inhibitor | TrxR1 inh | Sfp inh conf | others
O=C1C[C@@H]2c3c(cccc3CN1Cc1ccccc1Cl)C[C@@H](O)[C@H]2O | 10%[57.1 µM] | / | 3% | / | 6% | 9%[57.1 µM] | /
COc1ccc(C(=O)N2CCCCC2c2cc(C(=O)Nc3cccc(C#N)c3)no2)cc1 (stereo not drawn) | / | / | / | / | 15% | / | /
COc1ccc(OC)c(C(=O)COC(=O)c2[nH]c(C)c(C(C)=O)c2C)c1 | 22% | -10% | 9% | / | 2% | -3% | /
Nc1nnc2c(n1)CCCC2 | 7% | -2% | 18% | 45µM* | 0% | ? | 53µM* | Sfp PPTase gel=6.2µM*
Cc1cc(C)c2ccc(Cl)cc2n1 | -8% | 0% | -2% | 15% | -2% | ? | /
Cc1cc(SCC(=O)NN)c2cc(Br)ccc2n1 | -5% | -11% | 28µM* | 22µM* | 36% | 47% | ?
Cc1cc(Cl)ccc1N=Cc1c(O)n(C)c(=O)n(C)c1=O | / | -4% | / | 0% | / | / | /
CCN(CC)CCNc1nc2c(c(=O)n(C)c(=O)n2C)n1C/C=C(/C)Cl | -7% | 3% | -21% | 12% | -1% | -16% | /
CCOC(=O)COc1ccccc1/C=N\NC(=O)c1cc2c(ccc3ccccc32)o1 | 23% | -16% | -7% | -8% | -1% | ? | /
O=C(Nc1nnc(COc2ccc(Cl)cc2)s1)c1cccs1 | -17% | 5% | -14% | 14µM* | ? | ? | 24µM*
Nc1c(C(=O)Nc2ccc(F)cc2)sc(=S)n1-c1ccccc1F | -9% | -14% | ? | 32µM* | -23% | -24% | /
O=C(/C=C/c1ccc(Br)o1)NCc1ccccc1 | 2% | -28% | 89µM* | 6.3µM* | -18% | 4µM* | 17µM* | Sfp PPTase gel=i
Cc1ccc(-c2cc(C(=O)N3CCN(c4ncccn4)CC3)c3cc(Br)ccc3n2)o1 | 15%[57.1 µM] | 1% | 16% | 7.9µM* | ? | -78% | 4.7µM*
CC(C)C(C)NC(=O)CSc1nc2scc(-c3ccco3)c2c(=O)n1-c1ccccc1 (stereo not drawn) | 7%[57.1 µM] | -11% | -17% | 4.5µM* | 6% | -64% | 30µM* | Sfp PPTase gel=?
O=C(Nc1ccc2oc(=O)ccc2c1)c1ccc(-c2cccc(Cl)c2)o1 | 4% | 3% | -6% | -12% | -1% | -9% | /
Cc1cccnc1NC(=O)CNC(=O)c1ccccc1 | 9% | 0% | 14% | / | -1% | 10% | /
CNC(=S)N(Cc1ccc(OC)cc1)Cc1cc2cc(C)ccc2[nH]c1=O | -6%[57.1 µM] | -6% | -6% | 22% | -4% | -11%[57.1 µM] | /
CCC(C(=O)Nc1cc(C)ccc1OC)n1nnc(C(=O)OC)c1C(=O)OC (stereo not drawn) | -4% | -15% | -2% | / | 1% | -1% | /
CCCCNC(=O)c1ccc2c(c1)N(Cc1ccc(F)cc1)C(=O)c1ccccc1S2=O (stereo not drawn) | -3% | -3% | -10% | / | -10% | 24% | /
COc1ccccc1NC(=O)c1c(NC(=O)CCC(=O)O)sc2c1CCCCC2 | -1% | 3% | -13% | 10µM* | 6% | 12% | 21µM*
CCC1(C)Cc2c(C#N)c(N)n(-c3ccccc3)c(=S)c2CO1 (stereo not drawn) | 5%[57.1 µM] | 1% | -25% | 10% | -7% | 9%[57.1 µM] | /
CC(=O)Nc1ccc(C(=O)Nc2nc(-c3cccnc3)cs2)cc1 | -7% | -9% | ? | ? | 32% | 4%[57.1 µM] | /
OC(CN1CCN(c2cccc(Cl)c2)CC1)c1ccccc1 (stereo not drawn) | -4% | -4% | 9% | 10% | -10% | -3% | /
CCOC(=O)C1C(=O)OC(C)(C)C1C(C)C(=O)c1ccc(OC)cc1 (stereo not drawn) | 3% | -26% | 15% | 9% | -4% | 7% | /
Nc1c(C(=O)O)sc2nc3c(cc12)CCCC3 | -1% | -12% | -26% | -15% | -7% | 23% | /
SMILES | TrxR1 substrate | GCN5L2 inh | VDR inh | Sfp PPTase inh | GLS inhibitor | TrxR1 inh | Sfp inh conf | others
Cc1ccc(CNC(=O)c2cnc(N3CCCC3)nc2C)cc1 | 12%[57.1 µM] | -2% | 5% | / | -1% | 25%[57.1 µM] | /
CCOc1ccc(NC(=O)Nc2ccc3nsnc3c2)cc1 | -2% | -1% | 2% | 18% | 17% | 1% | /
N#C/C(=C/c1ccc(N2CCCCCC2)o1)c1cccc(F)c1 | -5% | -29% | 45µM* | 0.56µM* | 8% | ? | 21µM* | Sfp PPTase gel=?
COc1ccc(-c2csc(Nc3ccc(C)cn3)n2)cc1 | 6%[57.1 µM] | ? | -7% | 6.3µM* | ? | 28%[57.1 µM] | 59µM* | Sfp PPTase gel=i
Cc1[nH]n(-c2ccccc2)c(=O)c1C(c1cccc([N+](=O)[O-])c1)c1c(C)[nH]n(-c2ccccc2)c1=O | -8% | 1% | 56µM* | -12% | 16% | ? | /
COCCNC(=O)C1(C(F)(F)F)C/C(=C\CCO)CCCO1 (stereo not drawn) | 3% | / | -13% | 21% | / | 7%[57.1 µM] | /
CC(=O)c1cccc(S(=O)(=O)N2CCCC(c3nc(-c4ccc(C)o4)no3)C2)c1 (stereo not drawn) | 2%[57.1 µM] | -19% | -17% | 56µM* | -2% | ? | 24µM*
CCc1cccc(CC)c1NC(=O)/C(C#N)=C/c1ccccc1C(F)(F)F | -13% | 33% | 50µM* | 12% | -4% | -12% | /
COc1cc(NS(=O)(=O)c2ccc(NC(=S)NC(=O)c3ccco3)cc2)nc(OC)n1 | 4% | 4% | 24% | -25% | 10% | -9% | /
CCOC(=O)CCNc1n[nH]c(=O)[nH]c1=O | 4% | -3% | 1% | 23% | 7% | 18% | /
CN(C)C=Nc1ccccc1C1C=NNC1=O (stereo not drawn) | / | 2% | / | 18µM* | / | / | 9%
Cn1c(/N=C/c2c(O)ccc3ccccc23)nc2ccccc21 | -12% | -7% | 35µM* | 0.89µM* | ? | -34% | -9%
CCOC(=O)CC(C#N)c1c[nH]c2ccccc12 (stereo not drawn) | -8% | -11% | 5% | 7% | 31% | -1% | /
C=C1CCC(O)C/C1=C/C=C1\CCC[C@]2(C)[C@@H]([C@H](C)/C=C/[C@H](C)C(C)C)CC[C@@H]12 (stereo partly drawn) | / | -4% | 50µM* | 24% | 0% | / | /
N#CC1=C(N)Oc2c(ccc3cccnc23)C1c1ccccc1 (stereo not drawn) | 4% | -6% | -13% | 9% | 9% | -13% | /
O=C(O)CNc1nc(-c2ccccc2)c2cc([N+](=O)[O-])ccc2n1 | -13% | -14% | -25% | 6.3µM* | 0% | -30% | 15µM* | Sfp PPTase gel=?
CCOC(=O)NNc1nncc2ccccc12 | 3% | -1% | 11% | 35µM*! | 24% | 29% | 10%[53.7 µM] | Sfp PPTase gel=?

Bioassay records: PubChem, National Center for Advancing Translational Sciences (NCATS)
